Records with an inconclusive call do not appear. Where a call stands in place of a potency, no number is given. Calls of active or inactive are those of the source. No rule for the calls is given here.
Assay: qHTS assay to identify small molecule antagonists of the estrogen related receptor signaling pathway with the pleiotropic PPARgamma coactivator (PGC) from Tox21 10K library (AID 1224841); also: actives are mostly falling curves and most rising ones were filed inactive; nearly all actives have a fitted effect of over 50% in size
Conditions: PGC/ERR reporter cell line, ONE-Glo luciferase, 18 h; series mostly up to 92.4 µM
Excerpt: U.S. Tox21 Program National Center for Advancing Translational Sciences [NCATS] NIH Chemical Genomics Center [NCGC] U.S. Environmental Protection Agency [EPA] National Institutes of Environmental Health Sciences [NIEHS] National Toxicology Program [NTP] U.S. Food and Drug Administration [FDA] Tox21 Assay Overview: Estrogen related receptors (ERRs), the first orphan nuclear receptors discovered, play an important role in the control of cellular energy metabolism. ERRs are required for high-energy production in response to the environmental challenges. The pleiotropic PPARgamma coactivator (PGC) is a major partner of ERR and a key regulator in energy homeostasis. Together they have been implicated in the etiology of metabolic disorders such as Type 2 diabetes and metabolic syndrome. ERR-alpha was also identified as an adverse marker for breast cancer progression; ERR-alpha-positive tumors have a poor prognosis. To screen and to identify environmental compounds that perturb the ERR and PGC/ERR signaling pathways could provide valuable information for potential therapeutic or preventive measures in the treatment of metabolic disease. For identifying PGC/ERR antagonists, PGC/ERR cell line (provided by NTP) has been used to screen Tox21 10K library.
Tox21 Assay Protocol Summary: The PGC/ERR cells were dispensed at 2,000 cells/5 ul/well in 1536-well white plates using a Multidrop dispenser. After the assay plates were incubated at a 37 C/5% CO2 incubator for 6 hours, 23 nL of compounds dissolved in DMSO, positive and negative controls or DMSO only was transferred to the assay plate by a pin tool. The plates were incubated at 37 C for 18 hours. 4 ul/well of One-Glo reagent was added into the assay plates using a Flying Reagent Dispenser. After 30-minute incubation at room temperature, the luminescence intensity in the plates was measured using a ViewLux plate reader.
Potency is read from the fitted curve at half-maximal effect.

**Q.** With `OC(c1ccc(Cl)cc1)(c1ccc(Cl)cc1)c1cccnc1` as the molecule, how does the Potency read?
**A.** Its Potency is 61.1 µM (active).

**Q.** With `CCOC(=O)COc1cc(-c2nn(C)c(OC(F)F)c2Cl)c(F)cc1Cl` as the molecule, how does the Potency read?
**A.** The Potency was “inactive”.

**Q.** With `CC/C(=N\OC/C=C/Cl)C1=C(O)CC(C2CCOCC2)CC1=O` (stereo not given) as the molecule, how does the Potency read?
**A.** Its Potency is “inactive”.

**Q.** Which Potency does the source give for `C[N+](C)(C)CCCl` here?
**A.** The Potency was “inactive”.

**Q.** For `NC(=O)CI`, which Potency is on record?
**A.** Its Potency is “inactive”.

**Q.** Which Potency does the source give for `CCCCCCCCCCOC(=O)c1ccccc1C(=O)OCCCCCCCCCC` here?
**A.** The Potency was “inactive”.

**Q.** For `O=C(O)CC(Cl)C(=O)O` (stereo not given), which Potency is on record?
**A.** Its Potency is “inactive”.

**Q.** For `CC1(C)CCC(Cc2ccc(Cl)cc2)C1(O)Cn1cncn1` (stereo not given), which Potency is on record?
**A.** Its Potency is 38.6 µM (active).

**Q.** With `O=C(NC(=O)c1c(F)cccc1F)Nc1ccc(OC(F)(F)C(F)OC(F)(F)F)c(Cl)c1` (stereo not given) as the molecule, how does the Potency read?
**A.** The Potency was “inactive”.

**Q.** Which Potency does the source give for `O=[Se]=O` here?
**A.** Its Potency is 13.6 µM (active).

**Q.** Which Potency does the source give for `COc1ccc(-c2ccccc2)cc1NNC(=O)OC(C)C` here?
**A.** The Potency was 35.8 µM (active).

**Q.** With `NCC(CC(=O)O)c1ccc(Cl)cc1` (stereo not given) as the molecule, how does the activity, negative = inhibition read?
**A.** Its activity, negative = inhibition is -1% [at 0.349 µM] (inactive).

**Q.** For `S=C=NCc1ccccc1`, which Potency is on record?
**A.** Its Potency is “inactive”.

**Q.** Which Potency does the source give for `Cc1ccc(N)cc1C` here?
**A.** The Potency was “inactive”.

**Q.** With `CC(c1ccc(O)cc1)(c1ccc(O)cc1)c1ccc(O)cc1` as the molecule, how does the Potency read?
**A.** Its Potency is 54.5 µM (active).

**Q.** For `COc1cc(Cl)c(OC)cc1Cl`, which Potency is on record?
**A.** The Potency was “inactive”.

**Q.** With `CCBr` as the molecule, how does the Potency read?
**A.** Its Potency is “inactive”.

**Q.** With `C=C(C#N)CCC#N` as the molecule, how does the Potency read?
**A.** Its Potency is “inactive”.

**Q.** Which Potency does the source give for `Cc1ccc2ccccc2c1` here?
**A.** Its Potency is “inactive”.

**Q.** For `C=CCN1CC[C@]23c4c5ccc(O)c4O[C@H]2C(=O)CC[C@@]3(O)[C@H]1C5`, which Potency is on record?
**A.** Its Potency is “inactive”.

**Q.** Which Potency does the source give for `N#C/C(N)=C(/N)C#N` here?
**A.** The Potency was “inactive”.

**Q.** With `ClCc1cccc(Cl)c1` as the molecule, how does the Potency read?
**A.** The Potency was “inactive”.

**Q.** With `COC(C)(C)CCC[C@H](C)C/C=C/C(C)=C/C(=O)OC(C)C` as the molecule, how does the Potency read?
**A.** The Potency was “inactive”.

**Q.** With `COC1=CC(=O)O[C@@H](CCc2ccccc2)C1` as the molecule, how does the Potency read?
**A.** The Potency was “inactive”.

**Q.** With `N#Cc1cc(I)c(O)c(I)c1` as the molecule, how does the Potency read?
**A.** Its Potency is 30.6 µM (active).

**Q.** Which Potency does the source give for `CC(Cl)Cl` here?
**A.** The Potency was “inactive”.

**Q.** For `CCCCOC(=O)c1ccccc1C(=O)OCc1ccccc1`, which Potency is on record?
**A.** Its Potency is “inactive”.

**Q.** With `CC(C)=CCOc1c2occc2cc2ccc(=O)oc12` as the molecule, how does the Potency read?
**A.** Its Potency is “inactive”.

**Q.** Which Potency does the source give for `C=CC(=O)OCC(C)C` here?
**A.** Its Potency is “inactive”.

**Q.** For `CCCC(Cn1cncn1)c1ccc(Cl)cc1Cl` (stereo not given), which Potency is on record?
**A.** The Potency was 30.6 µM (active).

**Q.** Which Potency does the source give for `CC(C)(OO)c1ccccc1` here?
**A.** The Potency was “inactive”.

**Q.** For `O=[N+]([O-])c1ccc(F)c([N+](=O)[O-])c1`, which Potency is on record?
**A.** The Potency was 49 µM (active).

**Q.** Which Potency does the source give for `COc1nn(C(=O)NS(=O)(=O)c2ccccc2OC(F)(F)F)c(=O)n1C` here?
**A.** Its Potency is “inactive”.

**Q.** With `COCCOCCO` as the molecule, how does the Potency read?
**A.** The Potency was “inactive”.

**Q.** For `O=[N+]([O-])c1cc(C(F)(F)F)cc([N+](=O)[O-])c1Cl`, which Potency is on record?
**A.** The Potency was “inactive”.

**Q.** With `[O-][Cl+]O` as the molecule, how does the Potency read?
**A.** Its Potency is “inactive”.

**Q.** With `Nc1nc(=S)[nH][nH]1` as the molecule, how does the Potency read?
**A.** Its Potency is “inactive”.

**Q.** Which Potency does the source give for `CN1C(=O)C(O)N=C(c2ccccc2)c2cc(Cl)ccc21` (stereo not given) here?
**A.** Its Potency is “inactive”.

**Q.** Which Potency does the source give for `Cc1ccccc1CCl` here?
**A.** Its Potency is “inactive”.

**Q.** Which Potency does the source give for `CCCCC(O)(Cn1cncn1)c1ccc(Cl)cc1Cl` (stereo not given) here?
**A.** Its Potency is 48.5 µM (active).
